These results are taken from ChEMBL document CHEMBL1961873, “Compounds: GSK PKIS; Assays: Nanosyn kinase panel” (2012).
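Also: reported value is a mean PLK1 inhibition.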

In the experiment the target is Serine/threonine-protein kinase PLK1 (Homo sapiens) (UniProt P53350). The note with it: at 1 µM.
Serine/threonine-protein kinase PLK1 (Homo sapiens), sequence (P53350 whole entry): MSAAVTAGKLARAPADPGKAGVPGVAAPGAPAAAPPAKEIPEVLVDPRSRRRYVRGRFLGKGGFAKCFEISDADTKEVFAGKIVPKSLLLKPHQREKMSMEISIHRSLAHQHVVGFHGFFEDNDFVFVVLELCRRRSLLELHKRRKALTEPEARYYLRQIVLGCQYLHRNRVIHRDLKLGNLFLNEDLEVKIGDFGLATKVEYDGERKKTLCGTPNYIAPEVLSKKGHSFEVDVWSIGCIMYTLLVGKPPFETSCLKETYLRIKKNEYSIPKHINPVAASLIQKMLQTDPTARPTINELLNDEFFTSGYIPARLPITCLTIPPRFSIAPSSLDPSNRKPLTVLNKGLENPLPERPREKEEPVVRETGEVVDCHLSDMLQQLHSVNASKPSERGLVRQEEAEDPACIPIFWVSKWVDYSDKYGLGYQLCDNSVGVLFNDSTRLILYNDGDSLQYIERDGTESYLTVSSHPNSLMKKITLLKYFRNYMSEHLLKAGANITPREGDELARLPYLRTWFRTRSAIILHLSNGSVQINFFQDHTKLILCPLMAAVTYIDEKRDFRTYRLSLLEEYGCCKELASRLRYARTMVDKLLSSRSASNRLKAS
For orientation: inhibition means the change of the read-out against control, counted positive when it falls. On to `Fc1ccc(-c2c(-c3ccncc3)nc3n2CCS3)cc1`, for which the inhibition came out at 2.94%.

In the case of `C/C(Nc1ccc(S(N)(=O)=O)cc1)=C1/C(=O)Nc2ccccc21`, the inhibition is -0.72%.

With `CCS(=O)(=O)c1ccc(OC)c(Nc2ncc(-c3ccccc3Cl)o2)c1`, the inhibition was determined as 3.51%.

Turning to `COc1cc(N2CCN(C(C)C)CC2)ccc1Nc1nc(Nc2ccc(F)cc2C(=O)NC[C@@H](O)CO)c2cc[nH]c2n1`, the inhibition amounted to 38%.

Turning to `Cc1nnc(-c2ccc(C)c(-c3ccc(C(=O)NCc4ccc(Cl)cc4)cc3)c2)o1`, the inhibition was determined as 4.52%.

For `CN(C)CCCNc1nccc(-c2c(-c3ccc(F)cc3)nn3cc(C(F)(F)F)ccc23)n1`, the inhibition worked out at 2.23%.

Turning to `CS(=O)(=O)CCNCc1ccc(-c2ccc3ncnc(Nc4ccc(OCc5ccccc5)c(Br)c4)c3c2)o1`, the inhibition came out at 3.81%.

`O=C(NCC1CC1)c1ccc(-c2cccc(C(=O)NC3CC3)c2)cc1`: the inhibition was -0.14%.

Take `CN1CCN(CCCNc2nc3ccc(Oc4ccc(NC(=O)Nc5cc(C(F)(F)F)ccc5F)cc4)cc3[nH]2)CC1`: the inhibition came to 0.98%.

Take `CN(C)c1ccc2c(c1)/C(=C/Nc1ccc(S(N)(=O)=O)cc1)C(=O)N2`: the inhibition is 2.41%.

Regarding `Clc1ccc(CNc2nccc(-c3cnn4ncccc34)n2)cc1`, the inhibition was 2.85%.

`COc1cccc(-n2cnc3c(N/N=C/c4ccncc4)ncnc32)c1`: the inhibition is -0.54%.

Regarding `COc1ccc2cc(-c3c(-c4ccncc4)nc(-c4ccc([S+](C)[O-])cc4C)n3C)ccc2c1` (stereo unspecified), the inhibition is -0.2%.

Turning to `c1ccc(-c2n[nH]cc2-c2ccnc(-c3ccc(OCCN4CCOCC4)cc3)c2)nc1`, the inhibition was -1.28%.

As to `CNC(=O)c1cncc(/C=C/c2c(C)cccc2C)c1`, the inhibition amounted to 0.2%.

With `COc1cc(C)c(N(C)C(=O)CN(C)C)cc1Nc1nc(Nc2cccc(F)c2C(N)=O)c2cc[nH]c2n1`, the inhibition worked out at 2.83%.

As for `C#Cc1cccc(Nc2ncnc3ccc(OCCCCNCCS(C)(=O)=O)cc23)c1`, the inhibition was determined as 2.68%.

Take `COC(=O)Nc1nc2ccc(Sc3ccc(NC(=O)Nc4cc(C(F)(F)F)ccc4F)cc3)cc2[nH]1`: the inhibition turned out to be 0.84%.

For `CCc1nccc2c1nc(-c1nonc1N)n2CC`, the inhibition was 1.55%.

In the case of `O=C1Nc2ccc(I)cc2C1=Cc1cc(Br)c(O)c(Br)c1`, the inhibition was found to be 9.77%.

In the case of `COc1cc2ncn(-c3cc(OCc4ccccc4C(F)(F)F)c(C(C)=O)s3)c2cc1OC`, the inhibition was determined as 67.7%.

As to `O=C(Nc1ccc(Oc2ccc3[nH]c(NC(=O)c4ccccc4)nc3c2)cc1)Nc1cc(C(F)(F)F)ccc1F`, the inhibition amounted to 1.84%.

With `c1ccc(Oc2ccc(Nc3ncc(-c4ccccc4)o3)cc2)cc1`, the inhibition came to 1.6%.

For `Fc1ccc(-c2ncn(CCCN3CCOCC3)c2-c2ccncc2)cc1`, the inhibition was -0.73%.

`Fc1ccc(-c2nc3n(c2-c2ccncc2)CCS3)cc1`: the inhibition is 4.09%.

For the compound `FC(F)(F)c1cccc(Nc2nccc(-c3cnn4nc(-c5ccccc5)ccc34)n2)c1`, the inhibition was -0.34%.
